Data reported in PubChem BioAssay AID1159580 (chemical genetic matrix, 2015).
Values joined by “and” are separate entries in the source; they are usually repeats but may differ in a detail not shown here. Equal values may be shown once. In all, about 5,500 compounds went through this assay and about 2,000 (36%) were called active. Roughly 18% stayed inconclusive and do not appear here. Cut-off read from the data, not from the text of the source: active = normalized growth mostly below about 0.91 (no sharp cut-off); inconclusive = no clear call, values can overlap the other calls; inactive = mostly above about 0.92. The list shows a part of the results.

Experiment: chemical genetic growth profiling, strain panel (AID 1159580);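 note: tested at 20 µM; growth read once vehicle control cultures reached saturation at 30 °C; 1 = growth at the plate median or of vehicle wells; lower values mean less growth of the strain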
Conditions: S. cerevisiae deletion strains, growth OD

Measured: normalized growth

CC(=O)O[C@H]1C[C@@H](OC(C)=O)C(C)(C)C2C[C@@H](OC(C)=O)[C@]3(C)C(CC[C@@]4(C)[C@H](c5ccoc5)C(=O)[C@H]5O[C@]543)[C@]21C (stereo partly drawn)
inactive: locus YAL021C, strain ccr4, active compounds read low 0.992 | locus YAL026C, strain drs2, active compounds read low 0.991 | locus YAL030W, strain snc1, active compounds read low 0.99 | locus YBL061C, strain skt5, active compounds read low 1 | locus YBR009C, strain hhf1, active compounds read low 1 | locus YBR021W, strain FUR4, active compounds read low 0.966 | locus YBR023C, strain chs3, active compounds read low 1.01 | locus YBR171W, strain sec66, active compounds read low 1 | locus YBR229C, strain ROT2, active compounds read low 1.01 | locus YBR231C, strain swc5, active compounds read low 1 | locus YBR279W, strain paf1, active compounds read low 1 | locus YCL011C, strain gbp2, active compounds read low 1.01 | locus YCL016C, strain dcc1, active compounds read low 0.998 | locus YCL029C, strain bik1, active compounds read low 1.01 | locus YCL061C, strain MRC1, active compounds read low 0.997 | locus YCL069W, strain vba3, active compounds read low 1 | locus YCR088W, strain abp1, active compounds read low 0.995 | locus YDL005C, strain med2, active compounds read low 0.986 | locus YDL035C, strain GPR1, active compounds read low 0.969 | locus YDL040C, strain nat1, active compounds read low 0.995 | locus YDL074C, strain BRE1, active compounds read low 0.975 | locus YDL101C, strain DUN1, active compounds read low 1.02 | locus YDL134C, strain PPH21, active compounds read low 1.02 | locus YDL185W, strain tfp1, active compounds read low 1.02 | locus YDL192W, strain arf1, active compounds read low 1.01 | locus YDR001C, strain nth1, active compounds read low 0.981 | locus YDR069C, strain doa4, active compounds read low 0.993 | locus YDR101C, strain arx1, active compounds read low 0.994 | locus YDR137W, strain rgp1, active compounds read low 0.935 | locus YDR150W, strain NUM1, active compounds read low 1.02 | locus YDR159W, strain sac3, active compounds read low 1.02 | locus YDR162C, strain NBP2, active compounds read low 0.987 | locus YDR195W, strain ref2 0.985 | locus YDR297W, strain sur2, active compounds read low 0.996 | locus YDR318W, strain mcm21, active compounds read low 1.01 | locus YDR334W, strain swr1, active compounds read low 0.991 | locus YDR335W, strain msn5, active compounds read low 0.994 | locus YDR388W, active compounds read low 1.04 | locus YDR392W, strain spt3, active compounds read low 1.02 | locus YDR502C, strain sam2, active compounds read low 1.02 | locus YEL003W, strain gim4, active compounds read low 1 | locus YEL037C, strain rad23, active compounds read low 1 | locus YEL061C, strain CIN8 (second series), active compounds read low 0.995 | locus YEL061C, strain CIN8, active compounds read low 1.01 | locus YER015W, strain faa2, active compounds read low 1.01 | locus YER016W, strain bim1, active compounds read low 0.997 | locus YER110C, active compounds read low 1.03 | locus YER111C, strain swi4, active compounds read low 1 | locus YER155C, strain BEM2 (second series), active compounds read low 0.998 | locus YER155C, strain BEM2, active compounds read low 1.02 | locus YER167W, strain BCK2, active compounds read low 1.01 | locus YFR010W, strain ubp6, active compounds read low 0.989 | locus YGL078C, strain dbp3, active compounds read low 1 | locus YGL086W, strain mad1, active compounds read low 1.01 | locus YGL167C, strain pmr1, active compounds read low 1 | locus YGL173C, strain kem1, active compounds read low 1.01 | locus YGL227W, strain vid30, active compounds read low 0.996 | locus YGL240W, strain doc1, active compounds read low 1.01 | locus YGL248W, strain PDE1, active compounds read low 1.02 | locus YGL253W, strain hxk2, active compounds read low 1 | locus YGR135W, strain pre9, active compounds read low 1.05 | locus YGR252W, strain gcn5, active compounds read low 0.996 | locus YHR013C, strain ard1, active compounds read low 1.01 | locus YHR027C, strain rpn1, active compounds read low 0.99 | locus YHR030C, strain SLT2, active compounds read low 1.01 and 0.945 | locus YHR079C, strain IRE1 (second series), active compounds read low 1.03 | locus YHR079C, strain IRE1, active compounds read low 0.925 | locus YHR094C, strain hxt1, active compounds read low 1.03 | locus YHR129C, strain ARP1, active compounds read low 1.02 | locus YHR142W, strain chs7, active compounds read low 1 | locus YHR200W, strain rpn10, active compounds read low 1.02 | locus YIL066C, strain RNR3, active compounds read low 0.98 | locus YIL073C, strain SPO22, active compounds read low 1.01 | locus YIL125W, strain kgd1, active compounds read low 1.01 | locus YIR030C, strain dcg1, active compounds read low 1.02 | locus YJL092W, strain hpr5, active compounds read low 1.01 | locus YJL095W, strain BCK1 (second series), active compounds read low 1 | locus YJL095W, strain BCK1, active compounds read low 1.03 and 0.969 | locus YJL115W, strain asf1, active compounds read low 0.987 | locus YJL129C, strain trk1, active compounds read low 0.973 | locus YJL134W, strain LCB3, active compounds read low 1.02 | locus YJL154C, strain vps35, active compounds read low 0.991 | locus YJL164C, strain tpk1, active compounds read low 1 | locus YJL166W, strain qcr8, active compounds read low 1.01 | locus YJL168C, strain set2, active compounds read low 1.04 | locus YJL187C, strain SWE1 (second series), active compounds read low 1.02 | locus YJL187C, strain SWE1, active compounds read low 1 | locus YJR066W, strain TOR1, active compounds read low 0.888 | locus YJR075W, strain HOC1, active compounds read low 1.04 | locus YKL009W, strain mrt4, active compounds read low 0.898 | locus YKL068W, active compounds read low 1.02 | locus YKL085W, strain MDH1 (second series), active compounds read low 1.01 | locus YKL085W, strain MDH1, active compounds read low 1.01 | locus YKL160W, strain elf1, active compounds read low 0.996 | locus YKL190W, strain CNB1, active compounds read low 1.01 | locus YKR001C, strain vps1, active compounds read low 0.993 | locus YKR026C, strain gcn3, active compounds read low 0.997 | locus YKR091W, strain srl3, active compounds read low 0.995 | locus YLL001W, strain dnm1, active compounds read low 1 | locus YLL026W, active compounds read low 1 | locus YLL041C, strain sdh2, active compounds read low 0.994 | locus YLR027C, strain aat2, active compounds read low 1.02 | locus YLR039C, strain RIC1, active compounds read low 1.02 | locus YLR058C, strain SHM2, active compounds read low 1.01 | locus YLR102C, strain apc9, active compounds read low 1.02 | locus YLR113W, strain HOG1, active compounds read low 1.03 | locus YLR221C, strain rsa3, active compounds read low 1 | locus YLR258W, strain gsy2, active compounds read low 0.995 | locus YLR262C, strain YPT6 (second series), active compounds read low 0.95 | locus YLR268W, strain sec22, active compounds read low 0.982 | locus YLR320W, strain mms22, active compounds read low 1 | locus YLR330W, strain CHS5, active compounds read low 1.02 | locus YLR342W, strain FKS1, active compounds read low 1.01 | locus YLR357W, strain rsc2, active compounds read low 1.01 | locus YLR370C, strain arc18, active compounds read low 1 | locus YLR371W, strain rom2, active compounds read low 1.03 | locus YLR384C, strain iki3, active compounds read low 0.995 | locus YLR418C, strain cdc73, active compounds read low 1.05 | locus YML016C, strain PPZ1, active compounds read low 1.01 | locus YML032C, strain rad52, active compounds read low 0.995 | locus YML120C, strain ndi1, active compounds read low 1 | locus YML124C, strain tub3, active compounds read low 1.02 | locus YMR058W, strain fet3, active compounds read low 0.99 | locus YMR078C, strain ctf18, active compounds read low 1.01 | locus YMR125W, strain sto1, active compounds read low 0.978 | locus YMR129W, active compounds read low 1 | locus YMR205C, strain PFK2, active compounds read low 1.01 | locus YMR223W, strain ubp8, active compounds read low 1.01 | locus YMR231W, strain pep5, active compounds read low 0.978 | locus YMR307W, strain GAS1, active compounds read low 0.931 | locus YNL067W, strain RPL9B, active compounds read low 1.04 | locus YNL071W, strain lat1, active compounds read low 0.996 | locus YNL128W, strain TEP1, active compounds read low 0.991 | locus YNL153C, strain GIM3, active compounds read low 1.02 | locus YNL183C, strain NPR1, active compounds read low 0.904 | locus YNL209W, strain ssb2, active compounds read low 1 | locus YNL233W, strain BNI4, active compounds read low 0.973 | locus YNL248C, strain rpa49, active compounds read low 0.969 | locus YNL250W, strain rad50, active compounds read low 1.06 | locus YNL271C, strain bni1, active compounds read low 1.01 | locus YNL298W, strain CLA4, active compounds read low 1.01 | locus YNL307C, strain MCK1, active compounds read low 1.02 | locus YNL322C, strain KRE1 (second series), active compounds read low 1.01 | locus YNR049C, strain mso1, active compounds read low 1.01 | locus YNR052C, strain pop2, active compounds read low 1.02 | locus YOL006C, strain TOP1, active compounds read low 0.962 | locus YOL012C, strain htz1 1.21 | locus YOL147C, strain pex11, active compounds read low 1.03 | locus YOR001W, strain rrp6, active compounds read low 0.985 | locus YOR061W, strain CKA2, active compounds read low 0.998 | locus YOR069W, strain VPS5, active compounds read low 1.02 | locus YOR070C, strain gyp1, active compounds read low 1 | locus YOR080W, strain dia2, active compounds read low 1.01 | locus YOR083W, strain WHI5, active compounds read low 0.991 | locus YOR106W, strain vam3, active compounds read low 0.985 | locus YOR136W, strain idh2, active compounds read low 1.01 | locus YOR144C, strain elg1, active compounds read low 1.02 | locus YOR184W, strain ser1, active compounds read low 0.965 | locus YOR231W, strain MKK1, active compounds read low 0.919 | locus YOR265W, strain rbl2, active compounds read low 0.997 | locus YOR270C, strain vph1, active compounds read low 0.875 | locus YOR290C, strain snf2, active compounds read low 1 | locus YOR316C, strain cot1, active compounds read low 1.02 | locus YPL051W, strain arl3, active compounds read low 1.01 | locus YPL078C, strain atp4, active compounds read low 0.991 | locus YPL106C, strain sse1, active compounds read low 1.05 | locus YPL240C, strain hsp82, active compounds read low 0.998 | locus YPL256C, strain CLN2, active compounds read low 0.994 | locus YPR119W, strain clb2, active compounds read low 1.02 | locus YPR141C, strain kar3, active compounds read low 1.03 | locus YPR163C, strain tif3, active compounds read low 1.02 | locus YPR167C, strain met16, active compounds read low 1.01 | strain wtn01, active compounds read low 0.987
